The text below walks through data of PubChem BioAssay.

Results filed as inconclusive are left out. Activity calls are given as the source filed them.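 The calls were made as follows, unless noted: active = growth inhibition above 25% in both replicates, a cutoff set 3 SD above the mean; inconclusive = above 25% in only one replicate; inactive = the rest.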

The nature of test [1]: reducers of endogenous Her2 protein level, primary screen, SKBR3 breast tumor cells, AlphaScreen, ATP viability (AID 461;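 active = Her2 level under about 52% in both replicate screens, with viability over 70% of control, limit read from the data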;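 as to Her2 level: lower value means less Her2 protein in the cells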;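 as to viability: percent of carrier control wells set as 100% viability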). The settings on record: 18-24 h, measured here: SKBR3 viability, ATP luminescence, at 10 µM.
Test [2] deals with Receptor tyrosine-protein kinase erbB-2 (Homo sapiens) (UniProt P04626). Described as above. Conditions: 18-24 h, at 10 µM, stronger effect = lower value.
Receptor tyrosine-protein kinase erbB-2 (Homo sapiens), sequence (P04626 whole entry, looked up): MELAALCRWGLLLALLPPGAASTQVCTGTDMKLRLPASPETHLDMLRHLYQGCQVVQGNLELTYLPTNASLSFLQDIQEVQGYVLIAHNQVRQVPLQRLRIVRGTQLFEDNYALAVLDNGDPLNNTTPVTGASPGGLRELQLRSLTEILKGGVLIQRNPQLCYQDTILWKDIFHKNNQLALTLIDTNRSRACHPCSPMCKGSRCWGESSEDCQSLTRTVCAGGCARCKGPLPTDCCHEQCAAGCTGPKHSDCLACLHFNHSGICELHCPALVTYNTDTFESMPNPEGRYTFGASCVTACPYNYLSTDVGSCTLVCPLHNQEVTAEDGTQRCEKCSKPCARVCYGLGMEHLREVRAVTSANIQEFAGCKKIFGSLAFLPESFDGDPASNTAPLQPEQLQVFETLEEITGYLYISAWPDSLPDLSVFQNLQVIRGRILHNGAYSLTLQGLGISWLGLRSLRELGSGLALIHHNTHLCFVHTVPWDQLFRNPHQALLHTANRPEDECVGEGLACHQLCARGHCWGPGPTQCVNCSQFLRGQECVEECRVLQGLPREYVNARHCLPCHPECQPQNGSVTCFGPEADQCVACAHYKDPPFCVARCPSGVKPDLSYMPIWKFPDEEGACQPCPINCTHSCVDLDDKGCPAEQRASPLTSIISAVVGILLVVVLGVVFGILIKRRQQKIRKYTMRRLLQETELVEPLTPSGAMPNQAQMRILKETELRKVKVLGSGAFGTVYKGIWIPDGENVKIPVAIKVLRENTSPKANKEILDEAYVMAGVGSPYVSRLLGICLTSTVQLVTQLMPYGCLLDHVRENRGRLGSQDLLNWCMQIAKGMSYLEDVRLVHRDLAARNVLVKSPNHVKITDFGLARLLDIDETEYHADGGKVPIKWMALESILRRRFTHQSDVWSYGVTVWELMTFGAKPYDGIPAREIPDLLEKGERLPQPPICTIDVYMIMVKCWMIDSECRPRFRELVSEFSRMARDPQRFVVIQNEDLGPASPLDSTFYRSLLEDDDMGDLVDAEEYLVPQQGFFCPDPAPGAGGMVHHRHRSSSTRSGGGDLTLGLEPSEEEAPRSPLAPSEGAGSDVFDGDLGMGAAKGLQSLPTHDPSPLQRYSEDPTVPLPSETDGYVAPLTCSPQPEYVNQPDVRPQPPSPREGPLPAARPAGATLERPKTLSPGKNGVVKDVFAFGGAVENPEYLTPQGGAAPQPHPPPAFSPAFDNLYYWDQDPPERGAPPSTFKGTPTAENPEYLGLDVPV
The nature of test [3]: SK-BR-3 cell growth inhibitors, pilot screen, 24 h, human (AID 572;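 active = viability at or below 10% of carrier control in both of two separate runs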;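 also: compound exposure lasted between 18 and 24 h rather than exactly 24 h; 100% = carrier-treated control wells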). Conditions: SK-BR-3 viability, CellTiter-Glo luminescence, at 10 µM, stronger effect = lower value.
Test [4] in a line: HUVEC growth inhibition – cell-based, human, primary screen (AID 575;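 active = viability at or below 30% in both replicate assays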;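 also: 100% = median of untreated cell wells with 0.1% DMSO on each plate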). Conditions: HUVEC proliferation, CellTiter-Glo luminescence, 72 h; at 10 µM; stronger effect = lower value.
The nature of test [5]: growth inhibitors of H69AR lung tumor, primary screen, human, duplicate replicates (AID 580;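 active = viability at or under a set limit in both replicates, limit being median viability minus 3 SD, cut at about 48% in these data, passing the limit was not always enough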;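 also: 100% = mean luminescence of untreated wells and 0% = no signal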). The settings on record: H69AR lung tumor cells viability, ATP luminescence, 72 h; at 10 µM; stronger effect = lower value.
The nature of test [6]: reversal of MRP1-mediated doxorubicin resistance, pilot screen, H69AR cells, doxorubicin co-treatment (AID 601;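 active = viability loss from added drug above about 55%, and viability with drug at most 40%, in both replicates, limit read from the data, passing the limit was not always enough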). Conditions: CellTiter-Glo, 72 h, at 10 µM; for differential viability (reversal): stronger effect = higher value.
Test [7] in a line: 384-well plate pilot, post-Golgi transport modulator project, inhibition of yeast transport mutant growth (AID 636; in the data active = inhibition above about 31%). The settings on record: absorbance 615 nm, about 18 h, stronger effect = higher value.
The nature of test [8]: growth suppression of yeast trafficking mutant, preliminary HTS, modulators of trafficking downstream of Golgi apparatus project, 1536-format plate, OD 615 nm (AID 637; in the data active = inhibition above about 30%). Conditions: yeast transport mutant growth, absorbance 615 nm, 18 h; stronger effect = higher value.
Test [9] is described as follows: OD615 S. cerevisiae growth inhibition, permissive medium, pilot counter-assay, permissive growth control for S. cerevisiae lifespan shortening project (AID 705). Conditions: OD615, 24 h, at 10 µM, stronger effect = higher value.
Test [10] is described as follows: Restrictive medium S. cerevisiae growth inhibition, OD615, pilot screen of yeast lifespan reduction project, restrictive growth control (AID 706;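 active = growth inhibition above a set limit, 3 SD over mean compound inhibition, in both replicates, cut at about 43% in these data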;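 also: modified DeaD lifespan yeast strain shifted to restrictive glucose medium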). Conditions: OD615, 48 h, at 10 µM, stronger effect = higher value.
Test [11] is described as follows: viability gain of MRP-1-high H69AR cells under doxorubicin, pilot screen, MRP-1 activator project, CellTiter-Glo, duplicate (AID 807;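 active = viability increase at or above a cutoff of the median across tested compounds plus 3 SD, cut at about 8.5% in these data, passing the limit was not always enough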;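 also: compound pretreatment 18-22 h then 72 h combined with doxorubicin; 0% = doxorubicin alone and 100% = vehicle without doxorubicin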). Conditions: H69AR viability with doxorubicin, CellTiter-Glo luminescence; at 10 µM; stronger effect = higher value.
A short description of test [12]: growth suppression of beta-catenin knockout HCT116, pilot screen, human colon tumor cells (AID 823;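 active = cell viability at or below a set limit in both duplicate runs, the limit being the all-compound median minus 4 SD, cut at about 23% in these data, passing the limit was not always enough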;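 also: 0% = wells killed by 20 µM Hyamine and 100% = untreated DMSO cell wells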). Conditions: CellTiter-Glo, 60 h, at 10 µM, stronger effect = lower value.
Test [13] is described as follows: growth suppression of PTEN-deleted HCT116, pilot screen, cell-based, HCT116 clonal line, CellTiter-Glo (AID 824;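 active = viability at or below 27.92% in each of two runs, the all-compound median minus 4 SD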;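 also: 0% = 20 µM Hyamine control and 100% = vehicle cell control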). The settings on record: 60 h, at 10 µM, stronger effect = lower value.
A short description of test [14]: inhibitors of the yeast RAM network, pilot screen, dse1pr::URA3 reporter, 5-FOA selection (AID 869;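 active = inhibition over a set limit, the all-compound mean plus 3 SD, in both replicate runs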;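 also: 0% = DMSO wells with no growth and 100% = 10 µM 1-NA-PP1 with full growth; RAM network block rescues cells from 5-FOA so hits raise OD615 growth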). Conditions: S. cerevisiae dse1pr::URA3 5-FOA growth, OD615, 2 d; at 10 µM; stronger effect = higher value; strain carries analog-sensitive mutant Cbk1 kinase.
Test [15] in a line: RAM signaling pathway blockade in yeast – S. cerevisiae, Pdr1DBD-CYC8 efflux-inhibited sensitized strain, primary screen (AID 1298;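 active = RAM network inhibition above 8.4% in each of two replicates, 3 SD over the compound average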;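 also: 0% = DMSO untreated cells without growth and 100% = 10 µM 1-NA-PP1 full growth; higher means more yeast growth rescued from 5-FOA killing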). Conditions: S. cerevisiae cbk1-as DSE1-URA3 strain, 5-FOA growth OD615, 2 d; at 50 µM; stronger effect = higher value.
Where [16] appears, read: H69AR cells + 2 uM doxorubicin, measured here: viability with 2 uM doxorubicin, stronger effect = lower value.
The mark [17] stands for this setting: H69AR cells, compound alone cytotoxicity.

As to `CC1Cc2nc(SCC(N)=O)n(Cc3ccccc3)c(=O)c2S1` (stereo not given), the viability in test [1] is 88.5%; in test [3], 88.5% (inactive); in [4], 93.7% (inactive); in test [5], 88.3% (inactive); in [6] (setting [16]) it was 79.6%; in test [6] (setting [17]), 88.3%. Also, the values for the viability in test [12] and in [13] were 95.3% (inactive) and 90.9% (inactive), respectively. In addition, the Her2 level in [2] was 100% (inactive). The differential viability (reversal) in test [6] (H69AR cells + 2 uM doxorubicin) was 8.68% (inactive). Besides, the inhibition is -3.6% (inactive) in test [7], -4.67% (inactive) in [8] and 1.32% (inactive) in test [14]. For the same compound, the values for the growth inhibition in test [9] and in [10] were -18.9% (inactive) and -26.3% (inactive), respectively. For the same compound, in test [11], the viability increase was -1.84% (inactive). The RAM network inhibition in [15] is 1.84% (inactive).
Consider `Cc1cc2ncc(-c3ccc(Cl)cc3)c(N)n2n1`, for which the viability in [1] was 83%; in test [3], 83% (inactive); in test [4] it was 69.6% (inactive); in test [5] it was 82.7% (inactive); in [6] (setting [16]), 83.1%; in [6] (setting [17]), 82.7%. The viability was 88% (inactive) in test [12] and 85.4% (inactive) in [13]. The Her2 level in test [2] was 114% (inactive). In test [6] (H69AR cells + 2 uM doxorubicin), the differential viability (reversal) was -0.45% (inactive). Also, the inhibition in [7] is -4.93% (inactive); in test [8] it was -0.5% (inactive); in [14], 1.27% (inactive). Moreover, the growth inhibition is -12.6% (inactive) in test [9] and -0.665% (inactive) in test [10]. Moreover, in test [11], the viability increase was -4.85% (inactive). In addition, the RAM network inhibition in test [15] is 1.2% (inactive).
For `COc1ccc(-n2c(Cc3cccn3C)nnc2SCC(=O)Nc2ccc(Cl)cc2)cc1`, the viability is 99% in test [1]; 99% (inactive) in test [3]; 46.6% (inactive) in test [4]; 70.7% (inactive) in test [5]; 79% in test [6] (setting [16]); 70.7% in test [6] (setting [17]). Besides, the viability in [12] was 47.6% (inactive); in test [13], 51.3% (inactive). Besides, the Her2 level in test [2] is 58% (inactive). Also, in [6] (H69AR cells + 2 uM doxorubicin), the differential viability (reversal) is -8.34% (inactive). Moreover, the inhibition was -0.38% (inactive) in test [7], 2% (inactive) in test [8] and -0.125% (inactive) in test [14]. For the same compound, the values for the growth inhibition in test [9] and in [10] were 4.53% (inactive) and 8.94% (inactive), respectively. For the same compound, the viability increase in [11] was -6.37% (inactive). Further, in [15], the RAM network inhibition is 5.81% (inactive).
For the compound `CCCn1c(NCc2cc(C)ccc2O)nc2ccccc21`, the viability is 94.5% in test [1]; 94.5% (inactive) in [3]; 69.4% (inactive) in [4]; 77.9% (inactive) in [5]; 76% in test [6] (setting [16]); 77.9% in test [6] (setting [17]). Further, the viability in [12] is 53.6% (inactive); in [13], 60.1% (inactive). For the same compound, the Her2 level in test [2] is 106% (inactive). The differential viability (reversal) in [6] (H69AR cells + 2 uM doxorubicin) is 1.94% (inactive). For the same compound, the inhibition is -1.73% (inactive) in [7], 9.68% (inactive) in test [8] and -0.08% (inactive) in test [14]. In addition, the figures for the growth inhibition in [9] and in [10] were -4.45% (inactive) and -8.17% (inactive), respectively. In addition, in [11], the viability increase was -4.6% (inactive). Also, the RAM network inhibition in test [15] was 0.33% (inactive).
Consider `COc1ccc(NC(=O)C2CCCN(S(=O)(=O)c3cccc4cccnc34)C2)cc1OC` (stereo not given), for which the viability in test [1] was 82%; in test [3], 82% (inactive); in [4] it was 75.4% (inactive); in test [5] it was 67.5% (inactive); in test [6] (setting [16]), 74.2%; in [6] (setting [17]), 67.5%. Further, the viability in test [12] was 80.3% (inactive); in test [13] it was 78.6% (inactive). In [2], the Her2 level is 106% (inactive). The differential viability (reversal) in [6] (H69AR cells + 2 uM doxorubicin) is -6.73% (inactive). Further, the inhibition is -4.13% (inactive) in test [7], 1.67% (inactive) in [8] and 2.09% (inactive) in test [14]. Further, the values for the growth inhibition in test [9] and in test [10] were -1.21% (inactive) and 0.31% (inactive), respectively. Besides, the viability increase in test [11] was -2.32% (inactive). Moreover, the RAM network inhibition in test [15] was 2.55% (inactive).
